Assay outcomes: PubChem BioAssay, several laboratories
Peg3 promoter: Peg3 promoter-driven luciferase inhibitors, primary screen, cell-based, HeLa, luciferase luminescence; 360,000 tested, 1.7% active; AID 588405, 2011; HeLa PEG-Prom luciferase reporter, overnight; inhibition, % at 20 µM;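 active = inhibition of at least 50% at 20 µM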
EWS-Fli inh: EWS/Fli-driven NR0B1 reporter inhibitors, primary screen, A673 cells, NR0B1 luciferase, luminescence, MLPCN library; inhibition, % at 12.6 µM; 350,000 tested, 0.67% active; viability-normalised;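 active = mean inhibition of at least 50% after viability correction, with every replicate also passing that limit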;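 note: firefly luciferase signal divided by Alamar Blue viability fluorescence both relative to DMSO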
ABHD5 PLIN5 PPI: ABHD5-PLIN5 interaction inhibitors, primary screen, cell lysate, split luciferase complementation, luminescence; Perilipin-5 (Homo sapiens) + 1-acylglycerol-3-phosphate O-acyltransferase ABHD5 (Homo …; Split G. princeps luciferase complementation, 4 h; inhibition, % at 4 µM; 360,000 tested, 0.78% active;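 active = inhibition above the mean inhibition across every tested compound plus 3 SD, cut at about 22% in these data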;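 note: 0% = DMSO only wells and the 100% control is not disclosed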
Shn3 inh set2: reduction of Shn3 3'UTR firefly luciferase signal, primary screen, Schnurri-3 inhibitor project, cell-based, Clone20 osteoblasts, set 2. Clone20 osteoblast Shn3 3'UTR firefly luciferase, 24 h. AID 588674, 2011. 360,000 tested, 0.52% active. inhibition, % at 12.5 µM;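 active = mean inhibition of at least 75% with every replicate also reaching 75%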;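 note: 0% = median of neutral control wells and 100% = pilot-screen positive control compound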
PAX8 reporter: inhibitors of PAX8-driven TPO luciferase reporter, primary screen, RMG-I cells, single concentration; SteadyGlo, 24 h; inhibition, % at 12.6 µM; 360,000 tested, 1.2% active;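 active = mean replicate inhibition at least 60% with every replicate also reaching 60%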;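 note: luciferase light reporting Pax8 driven TPO promoter activity; plate controls were median of neutral control wells for no effect and mitoxantrone controls for full effect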
MITF TRPM1 inh: inhibitors of MITF-dependent TRPM1 promoter reporter, primary screen, cell-based, SK-MEL-5, single point, luciferase. SK-MEL-5 TRPM1 promoter luciferase, 24 h. inhibition, % at 12.5 µM. 330,000 tested, 0.83% active;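 active = mean inhibition across replicates of 60% or more, whatever share of single replicates reaches that level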
The depositor's hits bear a star; / = not tested or not shown. Sampled rows, rich in hits. Any-hit rate of the full collection: about 3%.

SMILES	Peg3 promoter	EWS-Fli inh	ABHD5 PLIN5 PPI	Shn3 inh set2	PAX8 reporter	MITF TRPM1 inh
CCCC(NCC(O)COc1ccc(-c2ccccc2)cc1)c1ccccc1 (stereo not given)	79*	42	-10	32	17	40
Nc1ccc(C(=O)N/N=C\c2cc(N=Nc3cccc4ccccc34)ccc2O)cc1	27	/	-2	89*	19	40
C[C@@H]1CN([C@H](C)CO)S(=O)(=O)c2ccc(-c3ccc(C#N)cc3)cc2O[C@H]1CN(C)Cc1ccccn1	/	53*	/	/	65*	/
CCc1nc2ccc(C(=O)NCCCN(C)C)cn2c1N(C)CCCc1ccccc1	53*	9	12	-19	-20	/
CC(=O)c1ccc(OC(=O)/C=C/c2ccccc2)cc1	3	12	3	-1	20	3
C[C@@H]1CCCCO[C@@H](CN(C)Cc2ccc(Cl)c(Cl)c2)[C@H](C)CN([C@@H](C)CO)C(=O)c2cc(NC(=O)CCC(F)(F)F)ccc2O1	/	3	/	/	88*	/
CO[C@@H]1CN(C)C(=O)c2ccc(NC(C)=O)cc2OC[C@@H](C)N(C(=O)CC2CC2)C[C@H]1C	/	8	/	/	-2	/
C=CCCC(=O)Nc1nc(C)c(-c2csc(Nc3cc(OC)ccc3OC)n2)s1	33	58*	-13	26	56	40
CCOC(=O)c1nnc(-c2ccc(C)cc2)nc1Sc1ccccc1Cl	27	/	2	-3	/	3
CCCNC(=O)N[C@@H]1CC[C@H](CC(=O)NCCc2ccccc2)O[C@H]1CO	/	-3	/	/	-7	/
COc1cccc(C#Cc2ccc([C@H]3[C@@H](CO)N(C(=O)C4CCC4)[C@H]3C#N)cc2)c1	/	-26	/	/	71*	/
CCN1CCN(CCNC(=O)c2ccc(/C=C3/Sc4ccccc4N(Cc4cccc(Cl)c4)C3=O)cc2)CC1	97*	46	22*	2	7	68*
CCNC(=O)N(C)c1c(CC)nc2ccc(C(=O)Nc3cccc(OCC(=O)N(C)C)c3)cn12	7	2	1	-3	3	/
Cn1cnc(S(=O)(=O)N2C[C@@H](O)COC[C@@H]3O[C@H](CC(=O)NC4Cc5ccccc5C4)CC[C@H]32)c1	/	-10	/	/	-3	/
C[C@H]1CN([C@@H](C)CO)C(=O)c2cc(-c3ccncc3)cnc2O[C@H]1CN(C)Cc1ccc(F)cc1	/	-6	/	/	/	/
C[C@@H]1CN([C@@H](C)CO)C(=O)c2cc(Br)cnc2O[C@H]1CN(C)Cc1ccncc1	/	-4	/	/	/	/
Cc1noc(C)c1NC(=O)N(C)C[C@H]1OCCCC[C@H](C)Oc2ccc(NC(=O)Nc3cccc4ccccc34)cc2C(=O)N([C@H](C)CO)C[C@@H]1C	/	-4	/	/	-14	/
C[C@@H]1CN([C@H](C)CO)C(=O)Cc2cc(NC(=O)Nc3ccccc3)ccc2O[C@H]1CN(C)C(=O)Nc1cccc2ccccc12	/	6	/	/	/	/
Cc1cc2ccccn2c1C(=O)c1cccc([N+](=O)[O-])c1	8	-6	-1	16	5	12
CCN(CC(=O)Nc1ccc(NC(C)=O)cc1)C(=O)C1(c2ccc(Cl)cc2)CCC1	17	1	6	13	79*	/
CCCNC(=O)C[C@@H]1C[C@@H]2c3cc(NS(=O)(=O)c4ccc(F)cc4)ccc3O[C@@H]2[C@@H](CO)O1	/	4	/	/	-8	/
C/C=C/c1cccc(-c2nc(C(=O)NCc3ccncc3)cc3c2[C@H](CCO)N([S@@](=O)C(C)(C)C)C3)c1	/	10	/	/	-9	/
Cc1ccc(S(=O)(=O)Nc2ccc3c(c2)CC(=O)N([C@H](C)CO)C[C@H](C)[C@H](CN(C)S(=O)(=O)c2ccc(F)cc2)O3)cc1	/	6	/	/	79*	/
CCC(=O)N(C)C[C@@H]1Oc2cc(C#CC3CC3)ccc2S(=O)(=O)N([C@H](C)CO)C[C@@H]1C	/	12	/	/	/	/
C[C@@H]1CCCCO[C@@H](CN(C)C(=O)Nc2ccc(C(F)(F)F)cc2)[C@H](C)CN([C@H](C)CO)C(=O)c2cc(NS(=O)(=O)c3cccs3)ccc2O1	/	27	/	/	85*	/
SMILES	Peg3 promoter	EWS-Fli inh	ABHD5 PLIN5 PPI	Shn3 inh set2	PAX8 reporter	MITF TRPM1 inh
O=S(=O)(c1cc(F)ccc1F)N1CCN(c2ncnc3ccccc23)CC1	21	44	8	88*	48	32
O=C1C(C2=NC(c3ccccn3)C3C(=O)N(c4ccc(OC(F)(F)F)cc4)C(=O)C23)=C(O)c2ccccc21 (stereo not given)	43	17	2	77	-9	75*
O=C(N[C@H]1CC[C@H](CCNS(=O)(=O)c2ccc(F)cc2)O[C@@H]1CO)C1CC1	/	-4	/	/	5	/
O=C(N/N=C/c1ccc([N+](=O)[O-])s1)c1ccccc1	1	63*	-9	32	20	105*
CN(C)c1ccc(C(C[N+](=O)[O-])c2c(N)n(C)c(=O)n(C)c2=O)c(F)c1C#N (stereo not given)	20	21	13	68	19	39
COc1ccc2c3c([nH]c2c1)[C@H](CO)N(C(=O)Nc1c(C)noc1C)CC31CCN(CC2CCCCC2)CC1	/	-5	/	/	/	/
NC(=S)N=Nc1c(O)cc(O)c2[nH]c(=O)ccc12	3	-5	29*	21	4	-6
O=C(OCC(=O)N1CCCC1=O)c1nc(Cl)c(Cl)c(Cl)c1Cl	82*	4	-2	-4	0	53
CC(=O)c1ccc2c(c1)N(CCCN1CCC(CCO)CC1)c1ccccc1S2	11	3	6	81	18	0
CC1CCCC(NC(=O)CSc2ccc(F)cc2)C1C (stereo not given)	2	0	-8	7	-10	-9
CCCCNC(=NCc1cccc(C(F)(F)F)c1)Nc1ccccc1	76*	27	16	3	18	-2
COc1ccc([Si](C)(C)[C@H]2[C@H](CCO)O[C@@]3(C(=O)N(Cc4ccc(N5CCOC5=O)cc4)c4ccccc43)[C@@H]2C)cc1	/	24	/	/	107*	/
CCN1[C@@H]2c3ccc(-c4ccncc4)c(=O)n3C[C@H]1[C@H](CO)[C@H]2C(=O)NCCc1cn(C)cn1	/	-4	/	/	-10	/
N=c1c(S(=O)(=O)c2ccc(Br)cc2)cc2c(=O)n3ccccc3nc2n1Cc1ccccc1	8	-4	3	7	-17	-8
CCC(C)Sc1cc(-c2nc3ccc(C)cn3c2NCc2ccccc2)ccc1OC (stereo not given)	96*	8	7	97*	-1	53
CCc1ccc(/C=C/c2c[nH]c3ccccc23)[n+](CC)c1	6	17	-2	81	67*	39
OC(CNC1CCCCC1)CON=C1CCSc2c(Cl)cccc21 (stereo not given)	96*	0	3	4	6	/
COc1ccccc1S(=O)(=O)N(C)C[C@@H]1Oc2cc(C#CCC3CCCC3)ccc2S(=O)(=O)N([C@H](C)CO)C[C@@H]1C	/	28	/	/	64*	/
O=c1oc(-c2ccccc2)cc2ccccc12	-279	-110	-9	-55	/	/
O=C(Nc1cccnc1)c1ccc([N+](=O)[O-])s1	-2	35	-5	27	67*	75*
CC1CCN(C(=O)c2ccc(NC3=C(Cl)C(=O)N(Cc4ccccc4)C3=O)cc2)CC1	40	20	-3	-2	45	0
